Results reported in PubChem BioAssay.
The source made the active and inactive calls. No rule for the calls is given here.

Experiment: Brca1-Bard1 BiLC signal decrease – luminescence, single concentration, counter-screen for Mdm2/MdmX interaction inhibitor project, confirmation (AID 504668)
Settings: Brca1/Bard1 bimolecular luciferase complementation counterscreen, at 8 µM, hits give high values

Compound | inhibition
O=C(CCN1C(=O)/C(=C/c2ccccc2F)SC1=S)NCCc1ccc(O)cc1 | 33% (active)
CN(C)CCCNC(=S)NCC(c1ccc(Cl)cc1Cl)c1c[nH]c2ccccc12 (stereo not given) | 29.2% (active)
COc1ccc2cc1Oc1ccc(cc1)C[C@H]1c3c(cc4c(c3Oc3cc5c(cc3OC)CCN(C)[C@@H]5C2)OCO4)CCN1C | 31.6% (active)
Cc1ccc2cccc(NS(=O)(=O)c3ccccc3)c2n1 | 23.1% (active)
O=C(c1ccc(S(=O)(=O)c2ccccc2Cl)c([N+](=O)[O-])c1)N1CCN(Cc2ccccc2)CC1 | 29.6% (active)
CCOC(=O)c1c(-c2ccccc2)oc2ccc(OCC(O)CN(C)C)cc12 (stereo not given) | 32.5% (active)
CC(=O)/C(C#N)=C1\NC(=O)C(Cc2ccccc2Cl)S1 (stereo not given) | 30.1% (active)
CC(C)CC(=O)NC(c1cccs1)c1ccc2cccnc2c1O (stereo not given) | 25.3% (active)
CCCOCc1ccc(O)c2ncccc12 | 27.6% (active)
O=C(CCCN1C(=O)/C(=C\c2cccs2)SC1=S)Nc1ccc(O)cc1 | 31.8% (active)
CCOC(=O)c1c(-c2ccccc2)oc2ccc(OCC(O)CNCCN(C)C)cc12 (stereo not given) | 35.1% (active)
Cc1sc2ncnc(N3CCC(C(=O)Nc4ccccc4C(C)(C)C)CC3)c2c1C | 27.8% (active)
CCCC(O)(CCC)C(=O)NN(C(=O)CCl)c1cccc(C)c1 | 23.7% (active)
O=C(/C=C\c1cn(-c2ccccc2)nc1-c1ccccc1)Nc1nccs1 | 28.9% (active)
CC(C)c1cc(C(=O)NC2CCCc3c2cnn3-c2ccccc2F)no1 (stereo not given) | 29.3% (active)
COc1cc(NS(=O)(=O)c2ccc(N/C=C(\C#N)c3nc4cc(Cl)ccc4o3)cc2)nc(OC)n1 | 35.2% (active)
CN(C)CCNC(=O)/C(=C/c1ccc(-c2ccc(Cl)cc2Cl)o1)NC(=O)c1ccccc1 | 26.3% (active)
CC(=O)NC(c1cc(Cl)c2cccnc2c1O)C1CC1 (stereo not given) | 33.4% (active)
N#Cc1c2ccc(O)cc2n2ccccc12 | 35.2% (active)
CCCN(CCC)c1nc(-c2ccccn2)nc2ccccc12 | 24.6% (active)

Compound | inhibition
COc1ccc(OC)c2sc(NC(=O)CCS(=O)(=O)c3ccccc3)nc12 | 23.8% (active)
CCCC(=O)NC(NC(=S)Nc1ccc(N=Nc2ccccc2)cc1)C(Cl)(Cl)Cl (stereo not given) | 32.4% (active)
COc1ccc(-n2c(SCC(=O)Nc3ncc(Cl)cc3Cl)nc3ccccc32)cc1 | 29.2% (active)
COc1ccccc1OCC(=O)N/N=C/c1c(O)ccc2ccccc12 | 27.8% (active)
CCOc1ccc(N(C(=O)/C=C/C(=O)Nc2cc(C)on2)C(C(=O)NC2CCCC2)c2ccccc2C)cc1 (stereo not given) | 27.4% (active)
Oc1ccc(CNc2ccc(F)cc2)c2cccnc12 | 36% (active)
O=C(Oc1c(Cl)cc(Cl)c2cccnc12)c1cccs1 | 32.1% (active)
O=C(c1ccco1)N1CCN(C(=O)C2CCCc3c2[nH]c2ccc(Cl)cc32)CC1 (stereo not given) | 28.5% (active)
O=C(Nc1nc(-c2ccccn2)cs1)c1cc(Cl)ccc1[N+](=O)[O-] | 32.3% (active)
Cc1ccc(-n2c(-c3ccccc3)c[n+]3c2CCc2ccccc2-3)c(C)c1 | 26.4% (active)
O=C1[C@H]2[C@@H](c3ccc(F)cc3)N3C(=O)N(c4ccc(Br)cc4)C(=O)[C@@]3(Cc3ccccc3)[C@H]2C(=O)N1C1CCCCC1 | 26.6% (active)
N=c1ccn2c(n1)OC1C(O)C(CO)OC12 (stereo not given) | 45.7% (active)
CN(C(=O)c1ccc(S(=O)(=O)c2cccc(Cl)c2)c([N+](=O)[O-])c1)C1CCCCC1 | 28.9% (active)
COc1ccc(-c2oc3ncnc(NCCCN(C)C)c3c2-c2ccc(OC)cc2)cc1 | 28.6% (active)
Cc1ccc(O)c(N=Nc2nccs2)c1 | 23.2% (active)
COc1ccc(/C=C2\CCC/C(=C\C=N\N(C)C)C2=O)cc1 | 29.2% (active)
CC(C)Cc1nc(Nc2ccc(S(=O)(=O)N3CCCC3)cc2)c2nnn(Cc3ccccc3)c2n1 | 24.1% (active)
COc1ccc(-c2nc(CN3CCN(c4cc(C)nc(C)c4)CC3)c(C)o2)c2ccccc12 | 34.4% (active)
CCC(=O)NC(c1ccccc1OC)c1ccc2cccnc2c1O (stereo not given) | 32.5% (active)
COc1ccc(C(NC(=O)c2cccnc2)c2cc(Cl)c3cccnc3c2O)cc1OC (stereo not given) | 26.3% (active)
